# Screening data deposited in PubChem by several laboratories.
# APOBEC3A inh: inhibitors of human APOBEC3A DNA deaminase | recombinant A3A, FAM/TAMRA ssDNA deamination fluorescence | inhibition, % at 20 µM | 330,000 compounds, 0.41% hits;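 active = at least 40% inhibition at 20 µM here, with at most 30% in a related deaminase screen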;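 note: plate controls were A3A with DMSO for no effect and wells lacking A3A enzyme for full effect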
# NTR1 ag: activates human neurotensin receptor 1. 330,000 compounds, 0.17% hits. AID 493036. P30989. NTR1-U2OS beta-arrestin-GFP spot imaging, agonist mode. activation, % at 20 µM;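 active = activation at or above 40% of the spot to cytoplasm intensity ratio, with at least 20 cells analyzed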;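 note: 0% = DMSO without peptide and 100% = 100 nM NTR1 peptide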
# AHR act: activators of human aryl hydrocarbon receptor | activation, % at 5 µM | AHR-responsive luciferase reporter cells, luminescence | 320,000 compounds, 2.5% hits; in the data active = activation above about 47%;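 note: 0% = vehicle wells and 100% = reference agonist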
# APOBEC3G inh: blocks human APOBEC3G single-stranded DNA deamination. inhibition, % at 20 µM. Q9HC16. 330,000 compounds, 0.28% hits. recombinant A3G, ssDNA deamination FAM/TAMRA fluorescence;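 active = inhibition of at least 40% at 20 µM, with no more than 30% in the related APOBEC3A deaminase screen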;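 note: plate controls were DMSO wells with A3G for no effect and wells lacking A3G enzyme for full effect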
# Target sequence (Q9HC16 whole entry, looked up): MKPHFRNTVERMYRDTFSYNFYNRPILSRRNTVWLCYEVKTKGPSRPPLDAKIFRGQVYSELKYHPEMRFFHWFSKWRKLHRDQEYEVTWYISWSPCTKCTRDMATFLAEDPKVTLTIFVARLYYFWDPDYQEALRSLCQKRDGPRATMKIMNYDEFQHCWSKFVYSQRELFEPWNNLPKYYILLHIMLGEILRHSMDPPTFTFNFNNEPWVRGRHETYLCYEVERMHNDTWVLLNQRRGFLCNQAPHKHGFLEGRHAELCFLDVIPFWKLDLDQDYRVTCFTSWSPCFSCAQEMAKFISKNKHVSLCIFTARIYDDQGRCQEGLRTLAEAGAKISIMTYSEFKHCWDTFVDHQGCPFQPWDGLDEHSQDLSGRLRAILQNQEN
# An asterisk follows results filed as active; · = no result given. An excerpt weighted towards active compounds, which were near 3.2% of everything screened.
SMILES,APOBEC3A inh,NTR1 ag,AHR act,APOBEC3G inh
Cc1cc(C)c(C#N)c(Nc2ccc(F)cc2)n1,-7,-2,74*,-8
COc1ccccc1/C=N/NC(=O)c1sc(C)nc1C,-2,0,28,-6
Cc1[nH]n(-c2ccccc2)c(=O)c1N=Nc1ccc(Cl)cc1,2,0,51*,1
Cc1cc(C)c(C(N)=O)c(Nc2cccc3ccccc23)n1,-1,-1,52*,-6
O=C(Cn1nnc2ccccc21)c1ccc(Cl)cc1,-5,0,1,-4
CCOC(=O)C1=CN(Cc2ccco2)S(=O)(=O)NC1c1cccc(OC)c1 (stereo not drawn),1,0,·,0
C=CCN1N=C(c2ccc(NC(=O)c3ccccc3)cc2)CSC1=O,2,0,3,0
CC(=O)C1C(c2cccc(F)c2)c2c(n[nH]c2C)CC1(C)O (stereo not drawn),-7,0,3,-4
O=C1N/C(=C/c2ccc(N3CCOCC3)cc2)C(=O)N1Cc1ccc(F)cc1,1,-1,51*,0
O=C(NNc1nc2c(F)cc(F)cc2s1)C1COc2ccccc2O1 (stereo not drawn),-8,0,6,-20
Cc1cccn2c(=O)c3cc(C(=O)NCc4ccco4)c(=N)n(C4CCCCC4)c3nc12,8,13,17,-1
COc1ccc(NC(=O)Cc2ccc(C)c(C)c2)cc1S(=O)(=O)N1CCCCC1,12,2,14,-3
Cc1cc(N)n2ncc(-c3ccccc3)c2n1,-1,0,61*,0
c1ccc(CN2CCN(c3ncnc4c3[nH]c3ccccc34)CC2)cc1,-4,20,38,-5
N/C(=N\OC(=O)c1cccc(Br)c1)c1ccncc1,-1,2,53*,-3
N#CC(C(=S)Nc1ccccc1)c1nc2ccccc2[nH]1 (stereo not drawn),-7,8,73*,-13
COCCN=c1scc(-c2ccccc2)n1/N=C/c1c[nH]c2ccccc12,-5,10,55*,-8
Oc1cc2c(cc1O)[C@H]1c3ccc(O)c(O)c3OC[C@@]1(O)C2,-2,-1,-1,59*
CSc1nnc(-c2cc3c(s2)-c2ccccc2CC3)o1,3,5,66*,-1
O=C(NNC(=O)c1ccccc1OCc1ccccc1)c1ccccc1F,-3,1,53*,-3
O=c1cc(CSc2nnc(Nc3ccccc3)s2)nc2sccn12,4,2,57*,-2
c1cncc(Nc2nc(-c3ccncc3)cs2)c1,0,0,4,-1
CCCCOc1ccc(C(=O)NCC(=O)NCCOc2ccccc2OC)cc1,-5,-2,2,-7
COc1ccc(NC(=S)Nc2ccc3snnc3c2)cc1,1,2,67*,-5
Cc1ccc(NC(=O)C2=C(O)CCn3c2nc2ccccc23)cc1,-3,6,57*,-6
SMILES,APOBEC3A inh,NTR1 ag,AHR act,APOBEC3G inh
COc1ccc(CCC(=O)OCC(=O)Nc2sccc2C(N)=O)cc1OC,1,6,0,-5
Cc1cc(C(=O)NN=Cc2c(C)[nH]c3ccccc23)c(C)o1,-2,0,57*,-8
Cc1nc(-c2cccnc2)sc1C(=O)Nc1ccc(F)cc1F,-9,-3,8,2
Cc1cc(C)n2nc(SCC(=O)N3CCc4ccccc43)nc2n1,-6,-1,38,-4
NC(=O)c1cc2ccccc2o/c1=N/NC(=O)c1ccccc1,1,2,51*,-5
CC(C)C[C@H]1CN=C(Nc2ccccc2)N1CC1CCCC1,-1,-2,4,-9
CCOC(=O)Cc1csc(NC(=O)c2c(O)c3c(n(CC(C)C)c2=O)CCCC3)n1,-1,1,-1,-5
CSc1nnc(C)c(/C=C/Nc2ccc(Cl)cc2)n1,-1,0,50*,-6
Cc1nnc(SC(C)C)n(N)c1=O,-1,-1,-2,-6
CN=C(Nc1cccnc1)c1cccc(C(F)(F)F)c1,1,-1,3,-6
O=C(NCc1ccc(Cl)cc1)c1csc(-c2cccnc2)n1,-1,1,52*,-8
Cc1ccc(NC(=O)CCC(=O)NNC(=O)COc2ccccc2)cc1C,-4,0,68*,-13
Cc1nn(-c2cccc(C(F)(F)F)c2)c(=O)c2ccccc12,-1,2,50*,2
CC(C)Oc1ccccc1/C=N/n1nnnc1N,2,0,3,9
Cc1ccc(-c2cc(N)n(-c3ccc(C)cc3)n2)cc1,-2,-4,52*,-5
COCCCN=CC1=C(O)CC(c2ccccc2)CC1=O (stereo not drawn),-4,0,4,-5
